High-throughput results as filed in PubChem.
TRHR agonist-1: activates the human TRH receptor; P34981; TRHR cells, calcium flux fluo-8, FDSS agonist mode; activation, % at 2 µM; 0.18% of 360,000 active; AID 493084; in the data active = activation above about 30%; also: 0% is about no effect
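TRHR-expressing cells, plated overnight in medium with 10% serum, were loaded with fluo-8 calcium dye at room temperature. After a 10 s baseline, library compound was pin-added and calcium release was recorded kinetically (ex 480/em 530) as agonist response.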
KCNH2 3.1 inh: blocks the human KCNH2 3.1 channel isoform; activity change, % (tested at about 1.8 µM); 0.95% of 340,000 active; U2OS KCNH2 3.1, thallium flux FluxOr; hits give low values;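 active = maximum activity change below -70%; inconclusive = maximum activity change from -70% to -50%; inactive = maximum activity change above -50%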;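 also: thallium influx rate constant from kinetic fluorescence after stimulation buffer; % is scaled to controls: 0 for no effect and ±100 for the full control effect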
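FluxOr-based Tl+ influx in U2OS cells transduced with KCNH2 3.1 virus; rate constants normalized to DMSO controls.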
TRHR enhancer-1: allosterically enhances the human TRH receptor | P34981 | TRHR cells, fluo-8 calcium fluorescence, EC20 TRH enhancement | enhancement, % at 2 µM | 0.66% of 360,000 active | AID 493056; in the data active = enhancement above about 30%; also: 0% is about no effect
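TRHR-expressing cells loaded with fluo-8 calcium dye were read kinetically (ex 480/em 530) during compound addition, then stimulated with an EC20 of TRH (10 nM final). Enhancement of the Gq-mediated intracellular calcium response was scored.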
TRPML1 agonist: agonists of human TRPML1 channel; 0.12% of 410,000 active; activation, % (test concentration not listed); Q9GZU1; TRPML1-expressing cells, Ca2+ dye fluorescence, FDSS; in the data active = activation above about 50%; inconclusive = mostly about 30% to 49%; also: 0% is about no effect
Target sequence (Q9GZU1 whole entry, looked up): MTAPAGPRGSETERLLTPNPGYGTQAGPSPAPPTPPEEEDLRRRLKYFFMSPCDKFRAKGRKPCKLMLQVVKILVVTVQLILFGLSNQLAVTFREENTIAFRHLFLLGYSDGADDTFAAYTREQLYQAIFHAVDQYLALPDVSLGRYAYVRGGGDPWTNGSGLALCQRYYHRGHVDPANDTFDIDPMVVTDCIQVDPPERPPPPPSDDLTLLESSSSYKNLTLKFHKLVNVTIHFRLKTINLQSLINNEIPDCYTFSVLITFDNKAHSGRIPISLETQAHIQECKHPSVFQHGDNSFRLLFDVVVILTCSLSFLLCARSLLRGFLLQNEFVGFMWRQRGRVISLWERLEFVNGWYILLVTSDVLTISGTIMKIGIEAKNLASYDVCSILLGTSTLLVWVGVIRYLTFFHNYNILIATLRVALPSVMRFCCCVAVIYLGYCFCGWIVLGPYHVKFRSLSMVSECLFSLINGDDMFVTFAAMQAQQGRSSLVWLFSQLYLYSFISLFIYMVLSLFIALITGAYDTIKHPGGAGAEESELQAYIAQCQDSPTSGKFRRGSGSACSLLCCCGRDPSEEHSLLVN
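Tet-induced TRPML1-DL cells, 1,500 per well, cultured overnight, were loaded with a no-wash Ca2+ dye for 45–90 min. Calcium fluorescence was recorded on the FDSS for 110 s after compound addition, before the EC80 agonist (4 uM 54-4) was added.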
TRPML1 blocker: inhibitors of human TRPML1 channel. 0.02% of 390,000 active. TRPML1-inducible cells, Ca2+ dye fluorescence, FDSS; hits give low values; inhibition of EC80 agonist-evoked calcium signal. activity change, negative = inhibition, % (test concentration not listed); in the data active = activity change below about -50%; inconclusive = between about -30% and that limit;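 also: stimulus is agonist 54-4 at its EC80 concentration; % is scaled to controls: 0 for no effect and ±100 for the full control effect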
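Calcium fluorescence in TRPML1-DL cells induced overnight with Tet: a 110 s read after compound pin addition, then a 110 s antagonist read after challenge with 54-4 at 4 uM final (EC80).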
KCNH2 WT inh: blocks the wildtype human KCNH2 potassium channel | activity change, % at 1.84 µM | AID 720551 | U2OS, BacMam KCNH2, thallium flux FluxOr; hits give low values | Q12809 | 0.37% of 340,000 active;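 active = maximum activity change below -70%; inconclusive = maximum activity change between -70% and -50%; inactive = maximum activity change above -50%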; also: % is scaled to controls: 0 for no effect and ±100 for the full control effect
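U2OS cells transduced with wild-type KCNH2 virus are loaded with FluxOr dye for 45 min, and thallium flux is measured in kinetic reads before and after stimulation buffer. Rate constants are normalized to DMSO controls.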
TRHR enhancer-2: human TRH receptor allosteric enhancement confirmation | shares compounds with TRHR enhancer-1 | TRH receptor cell assay, enhancer confirmation qHTS | activity change, negative = inhibition, % at 46.1 µM | 970 tested, under 10 active;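 also: compound effect scored on response to added TRH at EC20 of 10 nM; 0% is about no effect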
TRHR agonist-2: confirmation of human TRH receptor agonists. shares compounds with TRHR enhancer-1. TRHR-expressing cells, agonist activation read-out. Potency, µM (titrated, usually from 46.1 µM), inactives show at the top dose activation, usual class: activators. 8% of 970 active. AID 493078; also: potency is read from the fitted curve at half-maximal effect; 0% is about no effect; nearly all actives have a fitted effect of over 75% in size
The depositor's hits bear a star; i = inactive; ? = inconclusive; nt = no result given. Hits are enriched below; roughly 1.7% of the tested compounds scored in any of these assays. Unless noted, calls follow the shape of the dose curve; as a rule, active = well fitted curve in the direction sought with a large enough effect; inconclusive = small, poorly fitted or top-dose-only effect, or another doubt; inactive = no such curve, though single readings can be large; an effect the other way counts as inactive or inconclusive.

SMILES	TRHR agonist-1	KCNH2 3.1 inh	TRHR enhancer-1	TRPML1 agonist	TRPML1 blocker	KCNH2 WT inh	TRHR enhancer-2	TRHR agonist-2
CCN(CC)S(=O)(=O)c1cccc(C(=O)N/N=C(\C)c2ccc(O)cc2O)c1	25	10	-3	0	3	-9	3	?
CN(C)c1ccc(-c2cc[nH]c(=O)c2N)cc1	1	nt	4	nt	nt	nt	nt	nt
Cc1ccccc1N1CCN(c2ccc(NC(=O)C3CCCCC3C(=O)O)cc2)CC1 (centres undefined)	1	-10	42*	0	11	0	-3	4%
Cc1ccc(NC(=O)CSCC(=O)NCc2ccco2)cc1	0	0	46*	0	-3	-44	2	1%
CS(=O)(=O)N1CCN(Cc2cc3nc(-c4cccc5[nH]ncc45)nc(N4CCOCC4)c3s2)CC1	nt	nt	nt	-1	nt	nt	nt	nt
Cc1nc(N2CCOCC2)nc(OC(C)C)c1[N+](=O)[O-]	0	21	58*	5	-5	-3	1	2%
Cc1ccc(NC(=O)CSc2nc3nc(C)c(Br)cc3[nH]2)cc1F	0	2	81*	2	-4	19	-8	0%
O=C(CN1CCC(C(=O)c2ccc3c(c2)OCCO3)CC1)Nc1ccccc1F	0	-11	48*	1	-19	-2	-9	1%
CCCCc1nc2cc(C(=O)N3CCC(OC)CC3)ccc2o1	-1	6	-3	0	59	1	nt	nt
O=C(C1CC(=O)N(c2ccc3c(c2)OCCO3)C1)N1CCN(Cc2ccccc2F)CC1 (centres undefined)	0	-4	48*	-1	-3	2	3	-1%
C[C@@H]1CN([C@H](C)CO)C(=O)CCCn2cc(nn2)CO[C@H]1CN(C)C(=O)c1ccncc1	nt	nt	nt	0	nt	nt	nt	nt
COCCNc1ccnc2c(Cl)cccc12	0	1	-3	0	-4	i	nt	nt
O=C1CCN(CCc2ccccc2)CCN1[C@H](CO)Cc1ccccc1	0	nt	18	1	16	nt	nt	nt
CC(=O)N/N=C/c1c(C)[nH]n(-c2ccccc2)c1=O	-1	6	44*	-1	28	6	-4	5%
Cc1cc(C)n(-c2ccc(NC(=O)C3CCCCN3C(=O)c3ccoc3)cc2)n1 (centres undefined)	0	nt	2	0	-14	-6	nt	nt
CCN(CC)CCCN(C(=O)c1ccccc1C)c1nc(-c2ccc(OC)cc2)cs1	0	-1	-3	-1	1	11	nt	nt
CC(C(=O)Nc1ccc(F)c(F)c1F)N(C)CCOc1ccccc1 (centres undefined)	0	-9	46*	0	-1	-8	-8	1%
CC(C)[C@H](NC(=O)N1CC(=O)Nc2ccccc21)C(=O)N[C@@H](C(=O)O)c1ccccc1	0	-11	-3	0	-11	5	nt	nt
CC(=O)Nc1cccc(-c2ccnc3c2CC(C)(C(=O)Nc2ccc(C(C)C)cc2)O3)c1 (centres undefined)	nt	nt	nt	0	10	nt	nt	nt
S=C(NCc1ccco1)Nc1ccc(N2CCOCC2)cc1	1	6	53*	0	-13	0	-3	0%
c1ccc2c(c1)ncn2CCCCOc1ccc2c(c1)CCC2	-1	-8	51*	4	7	-12	-8	-1%
C[C@@H](C(=O)OCC(=O)c1ccc(F)c(F)c1)N1C(=O)C2CCCCC2C1=O (some centres undefined)	nt	-3	nt	0	3	-1	nt	nt
Nc1nonc1/C(=N/O)N1CCN(CCO)CC1	1	-5	88*	-1	-15	-3	-1	0%
Cc1noc(/C=C/c2ccccc2F)c1S(=O)(=O)N1CCC(C(=O)N2CCOc3ccccc32)CC1	0	nt	-8	0	15	nt	nt	nt
Cc1c(Cl)cccc1-c1ccc(C(=O)Nc2ccc(F)cc2)o1	3	nt	0	2	47	nt	nt	nt
CN(CC(=O)Nc1ccc(F)cc1)C(=O)CSc1ccc2c(c1)OCCO2	0	9	3	0	-5	2	nt	nt
